# Results published in the supplement of paper PMC13380429.
# How the values were obtained:
# [1] = system: Vero E6 infected with SARS-CoV-2; assay: morphology score (similarity to uninfected cells); higher = more like uninfected cells; conditions: 24 h
# [2] = system: Vero E6 infected with SARS-CoV-2; assay: SARS-CoV-2 infection rate relative to infected DMSO; higher = more infection, active = 60 or less; conditions: 24 h
# [3] = system: Vero E6 infected with SARS-CoV-2; assay: inhibition of SARS-CoV-2 cytopathic effect; higher = more antiviral protection, active = above 15; conditions: 48 h
structure (smiles),measurement,setting,value
CC(C)N(CCCNC(=O)Nc1ccc(C(C)(C)C)cc1)C[C@H]1O[C@@H](n2cc(Br)c3c(N)ncnc32)[C@H](O)[C@@H]1O (10 µM),morphology score,[1],-0.0211
same,SARS-CoV-2 infection rate,[2],120% (inactive)
CC(=O)OCC(=O)[C@@]12N=C(C)O[C@@H]1C[C@H]1[C@@H]3CCC4=CC(=O)C=C[C@]4(C)[C@H]3[C@@H](O)C[C@@]12C [Deflazacort (Calcort)] (10 µM),morphology score,[1],0.0216
same,SARS-CoV-2 infection rate,[2],97.5% (inactive)
CC(=C(CCO)SSCC1CCCO1)N(C=O)Cc1cnc(C)nc1N (stereo in doubt) [fursultiamine],inhibition of SARS-CoV-2 cytopathic effect,[3]; 1 nM,2.52% (inactive)
same,inhibition of SARS-CoV-2 cytopathic effect,[3]; 8.33 nM,0.44% (inactive)
same,inhibition of SARS-CoV-2 cytopathic effect,[3]; 100 nM,2.45% (inactive)
same,inhibition of SARS-CoV-2 cytopathic effect,[3]; 833.33 nM,-1.75% (inactive)
same,inhibition of SARS-CoV-2 cytopathic effect,[3]; 10000 nM,-2.11% (inactive)
CC(C)NCCCn1c(Sc2cc3c(cc2I)OCO3)nc2c(N)ncnc21 (0.833333 µM),morphology score,[1],0.255
same,SARS-CoV-2 infection rate,[2],96.5% (inactive)
CC(C)[C@H](N)C(=O)OCCOCn1cnc2c(=O)nc(N)[nH]c21 [valaciclovir],inhibition of SARS-CoV-2 cytopathic effect,[3]; 1 nM,0.01% (inactive)
same,inhibition of SARS-CoV-2 cytopathic effect,[3]; 8.33 nM,0.27% (inactive)
same,inhibition of SARS-CoV-2 cytopathic effect,[3]; 100 nM,1.58% (inactive)
same,inhibition of SARS-CoV-2 cytopathic effect,[3]; 833.33 nM,0.1% (inactive)
same,inhibition of SARS-CoV-2 cytopathic effect,[3]; 10000 nM,-2.93% (inactive)
CCOc1c2c(c(OCC)c3ccccc13)C(=O)N(c1ccc(CC(=O)NS(=O)(=O)c3ccccc3)cc1)C2 (10 µM),morphology score,[1],0.117
same,SARS-CoV-2 infection rate,[2],104% (inactive)
CN1CCN(CC(=O)N2c3ccccc3C(=O)Nc3cccnc32)CC1 [pirenzepine],inhibition of SARS-CoV-2 cytopathic effect,[3]; 1 nM,-0.09% (inactive)
same,inhibition of SARS-CoV-2 cytopathic effect,[3]; 8.33 nM,-0.92% (inactive)
same,inhibition of SARS-CoV-2 cytopathic effect,[3]; 100 nM,-2.09% (inactive)
same,inhibition of SARS-CoV-2 cytopathic effect,[3]; 833.33 nM,-0.6% (inactive)
same,inhibition of SARS-CoV-2 cytopathic effect,[3]; 10000 nM,-1.86% (inactive)
Nc1nc(=O)c(Br)c(-c2ccccc2)[nH]1 [bropirimine],inhibition of SARS-CoV-2 cytopathic effect,[3]; 1 nM,-2.33% (inactive)
same,inhibition of SARS-CoV-2 cytopathic effect,[3]; 8.33 nM,1.04% (inactive)
same,inhibition of SARS-CoV-2 cytopathic effect,[3]; 100 nM,1.75% (inactive)
same,inhibition of SARS-CoV-2 cytopathic effect,[3]; 833.33 nM,-0.1% (inactive)
same,inhibition of SARS-CoV-2 cytopathic effect,[3]; 10000 nM,-0.45% (inactive)
NCCC(O)(P(=O)(O)O)P(=O)(O)O [pamidronate] (10 µM),morphology score,[1],0.09
same,SARS-CoV-2 infection rate,[2],114% (inactive)
CCC1=C(C)CN(C(=O)NCCc2ccc(S(=O)(=O)NC(=O)N[C@H]3CC[C@H](C)CC3)cc2)C1=O [glimepiride],inhibition of SARS-CoV-2 cytopathic effect,[3]; 1 nM,-3.26% (inactive)
same,inhibition of SARS-CoV-2 cytopathic effect,[3]; 8.33 nM,-2.65% (inactive)
same,inhibition of SARS-CoV-2 cytopathic effect,[3]; 100 nM,-2.4% (inactive)
CN(CCCN1c2ccccc2CCc2ccccc21)CC(=O)c1ccc(Cl)cc1 [lofepramine] (10 µM),morphology score,[1],-0.0945
same,SARS-CoV-2 infection rate,[2],114% (inactive)
O=S(=O)(O)c1ccc(-c2c3nc(c(-c4ccc(S(=O)(=O)O)cc4)c4ccc([nH]4)c(-c4ccc(S(=O)(=O)O)cc4)c4nc(c(-c5ccc(S(=O)(=O)O)cc5)c5ccc2[nH]5)C=C4)C=C3)cc1,inhibition of SARS-CoV-2 cytopathic effect,[3]; 1 nM,-2.9% (inactive)
same,inhibition of SARS-CoV-2 cytopathic effect,[3]; 8.33 nM,-2.68% (inactive)
same,inhibition of SARS-CoV-2 cytopathic effect,[3]; 100 nM,-5.47% (inactive)
same,inhibition of SARS-CoV-2 cytopathic effect,[3]; 833.33 nM,-6.51% (inactive)
same,inhibition of SARS-CoV-2 cytopathic effect,[3]; 10000 nM,-7.03% (inactive)
Sc1nc2ccccc2s1 [benzo[d]thiazole-2(3H)-thione],inhibition of SARS-CoV-2 cytopathic effect,[3]; 1 nM,-1.3% (inactive)
same,inhibition of SARS-CoV-2 cytopathic effect,[3]; 8.33 nM,0.55% (inactive)
same,inhibition of SARS-CoV-2 cytopathic effect,[3]; 100 nM,-0.47% (inactive)
OC[C@@H](O)[C@@H](O[C@@H]1O[C@H](CO)[C@H](O)[C@H](O)[C@H]1O)[C@H](O)[C@@H](O)CO,inhibition of SARS-CoV-2 cytopathic effect,[3]; 1 nM,-1.07% (inactive)
same,inhibition of SARS-CoV-2 cytopathic effect,[3]; 8.33 nM,0.84% (inactive)
same,inhibition of SARS-CoV-2 cytopathic effect,[3]; 100 nM,0.06% (inactive)
same,inhibition of SARS-CoV-2 cytopathic effect,[3]; 833.33 nM,0.18% (inactive)
same,inhibition of SARS-CoV-2 cytopathic effect,[3]; 10000 nM,-0.36% (inactive)
C[N+]1([O-])[C@@H]2CC[C@H]1C[C@@H](OC(=O)C(CO)c1ccccc1)C2 (stereo partly specified) [atropine-oxide] (10 µM),morphology score,[1],0.0224
same,SARS-CoV-2 infection rate,[2],106% (inactive)
CC(=O)Oc1ccccc1C(=O)Oc1cccc(CO[N+](=O)[O-])c1,inhibition of SARS-CoV-2 cytopathic effect,[3]; 1 nM,-1.24% (inactive)
same,inhibition of SARS-CoV-2 cytopathic effect,[3]; 8.33 nM,-0.2% (inactive)
same,inhibition of SARS-CoV-2 cytopathic effect,[3]; 100 nM,-0.7% (inactive)
same,inhibition of SARS-CoV-2 cytopathic effect,[3]; 833.33 nM,0.32% (inactive)
same,inhibition of SARS-CoV-2 cytopathic effect,[3]; 10000 nM,3.31% (inactive)
C[C@H](CCC(=O)NCCS(=O)(=O)O)[C@H]1CC[C@H]2[C@@H]3[C@@H](O)C[C@@H]4C[C@H](O)CC[C@]4(C)[C@H]3CC[C@]12C [ursodeoxycholyltaurine] (10 µM),morphology score,[1],0.0842
same,SARS-CoV-2 infection rate,[2],102% (inactive)
COc1ccc(NS(=O)(=O)c2sc3ccc(Cl)cc3c2C)cc1N1CCNCC1,inhibition of SARS-CoV-2 cytopathic effect,[3]; 1 nM,0.93% (inactive)
same,inhibition of SARS-CoV-2 cytopathic effect,[3]; 8.33 nM,3.35% (inactive)
same,inhibition of SARS-CoV-2 cytopathic effect,[3]; 100 nM,0.86% (inactive)
same,inhibition of SARS-CoV-2 cytopathic effect,[3]; 833.33 nM,3.23% (inactive)
same,inhibition of SARS-CoV-2 cytopathic effect,[3]; 10000 nM,-3.32% (inactive)
CC(=O)[C@H]1CC[C@H]2[C@@H]3CC[C@H]4C[C@H](O)CC[C@]4(C)[C@H]3C(=O)C[C@]12C [alfaxalone] (10 µM),morphology score,[1],-0.0143
same,SARS-CoV-2 infection rate,[2],112% (inactive)
O=C(CNC(=O)c1ccc(Cl)cc1)NO [benurestat] (10 µM),morphology score,[1],0.153
same,SARS-CoV-2 infection rate,[2],114% (inactive)
